Measurements from PubChem BioAssay (NCI).
The panel holds about 83,000 compounds, 20% with a hit somewhere; the sample as a whole holds those more often.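 Percent growth is the endpoint: 0 to 100 indicates growth inhibition (40 means 60% inhibition), 0 means no net growth, and negative values indicate cell death.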 Activity calls are given as the source filed them. How the source made its calls: active means growth percent below 10; inactive means the rest.

Legend:
Test in all cases: NCI-60 one-dose screen, 48 h (100 = growth as untreated, 0 = no growth, -100 = all killed)
Conditions in all cases: 10 µM unless noted
[1] = test system: SR leukemia
[2] = test system: RPMI-8226 leukemia
[3] = test system: OVCAR-8 ovarian
[4] = test system: OVCAR-5 ovarian
[5] = test system: OVCAR-4 ovarian
[6] = test system: SK-OV-3 ovarian
[7] = test system: IGROV1 ovarian
[8] = test system: OVCAR-3 ovarian
[9] = test system: HS 578T breast
[10] = test system: NCI/ADR-RES ovarian
[11] = test system: T-47D breast
[12] = test system: BT-549 breast
[13] = test system: MDA-MB-435 melanoma
[14] = test system: SW-620 colon
[15] = test system: MCF7 breast
[16] = test system: HCT-116 colon
[17] = test system: HCC-2998 colon
[18] = test system: KM12 colon
[19] = test system: MDA-MB-468 breast

Measured: growth

O=C(NN1C(=O)/C(=C/C=C/c2ccc([N+](=O)[O-])o2)SC1=S)c1ccc(O)cc1
active: [1] -7.52% | [2] -26.1% | [3] -70.9% | [4] -98.7% | [5] -99.8% | [6] -98.9% | [7] -95.6% | [8] -88.6% | [9] -1.61% | [10] -22.3% | [11] -53.4% | [12] -94% | [13] -91% | [14] -69.1% | [15] -54.4% | [16] -85.1% | [17] -92.6% | [18] -95.2% | [19] -77.3%

COc1ccc(/C=C/C(=O)c2ccc(S(=O)(=O)NCCNc3nc(N(C)C)nc(N4CCOCC4)n3)cc2)cc1
active: [16] -9.23%
inactive: [1] 13.8% | [2] 14% | [3] 98.5% | [4] 95.4% | [5] 94.1% | [6] 101% | [7] 98.5% | [8] 100% | [9] 104% | [10] 89.7% | [11] 83.5% | [12] 105% | [13] 81.8% | [14] 68.7% | [15] 11.8% | [17] 116% | [18] 64.8% | [19] 76.3%

COc1ccc(/C=C/c2nc3ccccc3n3c(-c4cccc([N+](=O)[O-])c4)nnc23)cc1
inactive: [6] 25.6% | [9] 12%
active: [1] -33.3% | [2] -18.3% | [3] -43.6% | [4] -59.9% | [5] -14.6% | [7] -69% | [8] -77.4% | [10] -27% | [11] -7.62% | [12] -87.5% | [13] -46.5% | [14] -22.3% | [15] -64.5% | [16] -76.2% | [17] -84.5% | [18] -67.3% | [19] -65%

Cc1ccc(C2CC(c3ccc(NC(=S)Nc4ccccc4)cc3)=NN2c2ccc(S(N)(=O)=O)cc2)cc1 (stereo not given)
inactive: [1] 17.8% | [3] 26% | [4] 16.2% | [5] 27.1% | [6] 41.5% | [7] 19.2% | [9] 31.7% | [11] 24.5% | [13] 23.6% | [14] 19.8% | [16] 10.1%
active: [2] 7.06% | [8] 2.37% | [10] 7.5% | [12] -10% | [15] 2.64% | [17] -16.9% | [18] 2.95% | [19] 9.79%

N#C/C(=C/c1ccc(Cl)cc1)c1nnc(NC(=O)c2ccc(-n3c(=O)[nH]c4ccccc4c3=O)cc2)s1
inactive: [1] 62.7% | [2] 70.4% | [3] 46% | [4] 83.9% | [5] 75.3% | [6] 85% | [7] 80.9% | [8] 84.6% | [9] 34.1% | [10] 81.5% | [11] 64.2% | [12] 40% | [13] 84.7% | [14] 73.8% | [15] 38% | [16] 46.4% | [17] 23.5% | [18] 23.6% | [19] 34.9%

Cc1nc(Nc2ccccn2)sc1C1=NNC(c2ccccc2F)C1 (stereo not given)
active: [13] -17.9% | [19] -13.7%
inactive: [1] 12.4% | [2] 30.4% | [3] 68% | [4] 82.8% | [5] 74.8% | [6] 98.3% | [7] 64.2% | [8] 24.8% | [9] 87.6% | [10] 20.9% | [11] 33.5% | [12] 36.1% | [14] 32.1% | [15] 20.1% | [16] 34.3% | [17] 95.7% | [18] 23.4%

COc1c(B(O)O)cc(F)cc1-c1nc2ccc3[nH]ncc3c2c2c1COCC2
inactive: [1] 43.4% | [2] 31.5% | [3] 51.5% | [4] 90.3% | [5] 102% | [6] 82.8% | [7] 57.8% | [8] 64.1% | [10] 93.9% | [11] 62.6% | [13] 87.1% | [14] 34.3% | [15] 44.7% | [16] 19.8% | [17] 80.3% | [18] 70.2% | [19] 41.9%
active: [9] 9.63% | [12] -7.9%

CN(C)CCOc1ccc(C(=O)C2[C@H](c3ccc(Cl)cc3)[C@@H](c3ccccc3)NC23C(=O)Nc2ccc(Cl)cc23)cc1 (stereo not given in full)
active: [1] -77.4% | [2] -43.6% | [3] -67.9% | [4] -79.2% | [5] -91.5% | [6] -86.4% | [7] -87% | [8] -51.4% | [9] -29.4% | [10] -90.7% | [11] -81.7% | [12] -97.6% | [13] -96.2% | [14] -87.2% | [15] -81.5% | [16] -91% | [17] -91.8% | [18] -67.1% | [19] -92.3%

CC1=C(C)C(=O)C(NCCN2CCOCC2)=C(Br)C1=O
inactive: [1] 55.9% | [2] 58.6% | [3] 16.3% | [6] 87.5% | [7] 31.4% | [9] 60.4% | [10] 86.4% | [12] 87.4% | [14] 32.7% | [15] 10.3% | [17] 101% | [18] 94.2%
active: [4] 4% | [5] -67.4% | [8] -26.9% | [11] -58.6% | [13] -87.5% | [16] -75.5% | [19] -96.2%

COc1ccc(NC(=O)Nc2nc3ccc([N+](=O)[O-])cc3s2)cc1
inactive: [3] 17.1% | [4] 60.4% | [5] 15.2% | [6] 58.6% | [7] 26.4% | [8] 18% | [12] 17.9% | [13] 23% | [14] 15% | [16] 10.3% | [17] 19.2%
active: [1] 5.15% | [2] -2.91% | [9] 5.84% | [10] -1.49% | [11] 4.2% | [15] 0.377% | [18] 3.81% | [19] -7.85%

CC(C)(C)C(=O)c1c2c(c3ccc4c5ccccc5ccc4n13)C(=O)c1ccccc1C2=O
inactive: [1] 85.5% | [2] 96.6% | [3] 96.3% | [4] 116% | [5] 71.2% | [6] 118% | [7] 95.7% | [8] 94.4% | [9] 100% | [10] 95.5% | [11] 95.6% | [12] 101% | [13] 103% | [14] 102% | [15] 75% | [16] 90.7% | [17] 112% | [18] 94.4% | [19] 98.7%

O=c1ccc(Cn2c(C(F)(F)F)cc3c(Cl)ncnc32)c[nH]1
inactive: [2] 81.1% | [4] 126% | [6] 119% | [10] 61.3% | [11] 75.7% | [13] 25.5% | [14] 32.5% | [15] 82.4% | [16] 19.5% | [17] 40.4% | [18] 105% | [19] 37.2%
active: [1] -53.9% | [3] 0.681% | [5] -2.63% | [7] -67.4% | [8] -20% | [9] -14.4% | [12] 4.61%

OC1CCC(Cn2c(C(F)(F)F)cc3c(Cl)ncnc32)CC1 (stereo not given)
active: [1] -58.9% | [3] -4.04% | [5] -19.9% | [7] -85.7% | [8] -25.1% | [9] -35.7% | [12] -37.7% | [13] 8.29% | [16] 1.57% | [17] -94% | [19] 9.1%
inactive: [2] 84.9% | [4] 94.6% | [6] 57.7% | [10] 51.8% | [11] 82% | [14] 38.8% | [15] 91% | [18] 86.5%

COc1cncc(-c2ccc3ncnc(N4CCc5ccc(Cl)cc54)c3c2)c1
inactive: [3] 39.4% | [4] 30% | [5] 32% | [6] 27.4% | [8] 55.4% | [9] 20.1% | [11] 14.1% | [13] 53.6% | [14] 60.7% | [17] 16.9% | [18] 21.5%
active: [1] 3.37% | [2] -21.2% | [7] -63.4% | [10] 1.41% | [12] -72.1% | [15] -1.93% | [16] -58% | [19] -67.4%

CN1C(=O)/C(=C/c2ccco2)S/C1=N/c1nccs1
active: [19] -13.2%
inactive: [1] 89.5% | [2] 115% | [3] 104% | [4] 110% | [5] 97.8% | [6] 106% | [7] 106% | [8] 114% | [9] 111% | [10] 101% | [11] 65.9% | [12] 112% | [13] 107% | [14] 106% | [15] 33.7% | [16] 95.2% | [17] 107% | [18] 98%
